The test system of assay [1] is Plasmodium falciparum Sir2 (PF13_0152, Sir2A). Put plainly: Plasmodium falciparum Sir2A binding compounds – biochemical, small-molecule microarray, 635 nm fluorescence, primary screen (AID 1098).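 Further: score merges spot fluorescence intensity with its signal-to-noise ratio.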 Conditions: fluorescence 635 nm, higher = more signal.
The nature of assay [2]: probe aDKK1 binding to arrayed compounds – biochemical, biotinylated probe, 635/667 nm fluorescence, primary screen (AID 1099).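 Further: score merges 667nm spot fluorescence with signal to noise across triplicate slides.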 The settings on record: small-molecule microarray, higher = more signal.
Assay [3] in a line: probe aCHRDL2 binding to arrayed compounds – biochemical, biotinylated probe, 635/667 nm fluorescence, primary screen (AID 1100). Conditions: small-molecule microarray, higher = more signal.
A short description of assay [4]: change in splice reporter luminescence, either direction, cell-based, HEK293, spliceosome inhibition project, primary screen (AID 1101).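 Further: HEK293 cells carrying a splicing-competent luciferase reporter gene; test concentration not given here.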 The settings on record: HEK293 splicing luciferase reporter, 24 h, higher = more signal, called active from +8 up or from −8 down.
Assay [5] deals with Fibroblast growth factor 10 (Homo sapiens) (UniProt O15520). In words: compounds binding fibroblast growth factor 10 – biochemical, small-molecule microarray, 635 nm fluorescence, primary screen (AID 1102). Conditions: FGF10 binding, fluorescence 635 nm, higher = more signal.
Assay [6] has as its system glycogen synthase kinase-3 (GSK3A per assay name; protocol says GSK3B). In words: compounds binding glycogen synthase kinase-3 – biochemical, small-molecule microarray, 635 nm fluorescence, GSK3A, primary screen (AID 1103). Further: the record names both GSK3A and GSK3B. Conditions: fluorescence 635 nm, higher = more signal.
Assay [7] deals with Epidermal growth factor receptor (Homo sapiens) (UniProt P00533). Put plainly: compounds binding epidermal growth factor receptor – biochemical, small-molecule microarray, 635 nm fluorescence, primary screen (AID 1104).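 Further: score merges 667 nm emission intensity with spot signal to noise over triplicate slides.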 The settings on record: EGFR binding, higher = more signal.
In assay [8] the target is Follistatin-related protein 3 (Homo sapiens) (UniProt O95633). In words: compounds binding follistatin-related protein 3 – biochemical, small-molecule microarray, 635 nm fluorescence, primary screen (AID 1105).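 Further: score merges emission near 667 nm and signal to noise per printed spot across three slides.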 The settings on record: FSTL3 binding, higher = more signal.
The target in assay [9] is Dickkopf-related protein 1 (Homo sapiens) (UniProt O94907). Put plainly: small molecules binding DKK1 protein – biochemical, small-molecule microarray, 635 nm fluorescence scan, primary screen (AID 1106).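 Further: score merges emission near 667 nm with signal to noise over three replicate slides.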 The settings on record: higher = more signal.
Assay [10] relates to Inhibin beta A chain (activin A). In words: small molecules binding activin A – biochemical, small-molecule microarray, 635 nm fluorescence scan, primary screen (AID 1107).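 Further: mouse activin A protein probed at 4.33 µg/mL on printed slides; score merges bound-protein fluorescence near 667 nm with spot signal-to-noise.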 Conditions: INHBA, higher = more signal.
The subject of assay [11] is Human papillomavirus type 1a protein E7 (residues 44-93). In words: small molecules binding HPV E7 44-93 – biochemical, small-molecule microarray, residues 44-93, 635 nm fluorescence, primary screen (AID 1108).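 Further: E7 fragment applied at 1 µg/mL in TBST for 1 h at 4 C; score combines spot fluorescence with its signal to noise ratio.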 Conditions: fluorescence 635 nm, higher = more signal.
Assay [12] in a line: hepatitis C replication reporter changes, two-sided – Huh7 cells, luciferase reporter, HCV replication inhibitor project, primary screen (AID 1109).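 Further: huh7 hepatoma cells harbouring a luciferase neomycin HCV replicon reporter; luciferase luminescence as measure of HCV replicon replication; test concentration not given here.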 Conditions: Huh7 HCV replicon luciferase reporter, 48 h; higher = more signal.
Assay [13] concerns the target Left-right determination factor 2 (Homo sapiens) (UniProt O00292). In words: small molecules binding LEFTY2 protein – biochemical, small-molecule microarray, 635 nm fluorescence scan, primary screen (AID 1110). Conditions: higher = more signal.
The target in assay [14] is Calmodulin-1 (Homo sapiens) (UniProt P0DP23). In words: small molecules binding calmodulin-1 with EGTA – biochemical, small-molecule microarray, Cy5-labelled CALM1, profiling panel (AID 1111).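 Further: labelled calmodulin applied in Tris saline Tween buffer holding calcium plus EGTA and DTT.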 The settings on record: Cy5-CALM1 binding fluorescence, higher = more signal.
For assay [15] the target is unchanged. In words: small molecules binding Ca-loaded calmodulin-1 – biochemical, small-molecule microarray, Cy5-labelled CALM1, plus calcium, artefact control for SMM control-protein annotation, profiling panel (AID 1112).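 Further: score merges spot fluorescence with signal to noise from triplicate slides.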 The settings on record: Cy5-CALM1 binding fluorescence, higher = more signal.
A short description of assay [16]: probe aWnt5a binding to arrayed compounds – biochemical, biotinylated probe, 635/667 nm fluorescence, primary screen (AID 1113).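 Further: score merges 667 nm fluorescence intensity with signal-to-noise per printed feature.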 Conditions: small-molecule microarray, higher = more signal.
A short description of assay [17]: probe aShh binding to arrayed compounds – biochemical, biotinylated probe, 635/667 nm fluorescence, primary screen (AID 1114).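 Further: probe is biotin-labelled aShh protein from a stem cell growth factor screen; measures binding of labelled protein to compounds printed on the slide; score merges feature fluorescence at 667 nm with signal-to-noise.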 The settings on record: small-molecule microarray, higher = more signal.
The nature of assay [18]: probe aNog binding to arrayed compounds – biochemical, biotinylated probe, 635/667 nm fluorescence, primary screen (AID 1115).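 Further: probe is biotinylated aNog protein used at 0.15 µg/mL for 1 h at 4 C; z-score combines 667 nm fluorescence of each spot with its signal to noise.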 Conditions: small-molecule microarray, higher = more signal.
For assay [19], the target named is Torsin-1A-interacting protein 1 (Homo sapiens) (UniProt Q5JTV8). In words: compound microarray binding of lysate hLAP1 – cell lysate, small-molecule microarray, COS7 lysate, 635/667 nm fluorescence, primary screen (AID 1116). The settings on record: 635 nm fluorescence, higher = more signal.
Assay [20] deals with Alpha-bungarotoxin (Bungarus multicinctus) (UniProt P60615). Put plainly: compounds binding labelled alpha-BTX control protein – biochemical, small-molecule microarray, Alexa647 label, 635/667 nm fluorescence, artefact control for SMM control protein annotation, profiling panel (AID 1117). The settings on record: alpha-BTX-A647 binding fluorescence, higher = more signal.

The structures appear in SMILES notation. Calls of active or inactive are those of the source.

Sequence of Follistatin-related protein 3 (Homo sapiens) (O95633 whole entry, looked up): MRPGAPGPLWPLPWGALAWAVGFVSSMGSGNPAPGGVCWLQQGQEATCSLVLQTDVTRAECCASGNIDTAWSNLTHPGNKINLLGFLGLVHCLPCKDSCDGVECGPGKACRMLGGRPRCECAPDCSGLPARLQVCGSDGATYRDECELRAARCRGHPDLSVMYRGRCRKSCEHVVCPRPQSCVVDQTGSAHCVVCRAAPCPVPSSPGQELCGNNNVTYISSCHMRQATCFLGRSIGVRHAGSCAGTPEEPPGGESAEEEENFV
Sequence of Dickkopf-related protein 1 (Homo sapiens) (O94907 whole entry, looked up): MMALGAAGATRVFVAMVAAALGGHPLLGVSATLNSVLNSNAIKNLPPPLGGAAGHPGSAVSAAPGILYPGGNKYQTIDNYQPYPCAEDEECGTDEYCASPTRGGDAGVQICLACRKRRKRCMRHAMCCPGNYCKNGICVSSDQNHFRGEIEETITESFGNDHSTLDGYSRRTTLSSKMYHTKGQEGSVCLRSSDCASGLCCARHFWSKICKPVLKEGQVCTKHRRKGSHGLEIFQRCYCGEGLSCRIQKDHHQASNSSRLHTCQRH
Sequence of Left-right determination factor 2 (Homo sapiens) (O00292 whole entry, looked up): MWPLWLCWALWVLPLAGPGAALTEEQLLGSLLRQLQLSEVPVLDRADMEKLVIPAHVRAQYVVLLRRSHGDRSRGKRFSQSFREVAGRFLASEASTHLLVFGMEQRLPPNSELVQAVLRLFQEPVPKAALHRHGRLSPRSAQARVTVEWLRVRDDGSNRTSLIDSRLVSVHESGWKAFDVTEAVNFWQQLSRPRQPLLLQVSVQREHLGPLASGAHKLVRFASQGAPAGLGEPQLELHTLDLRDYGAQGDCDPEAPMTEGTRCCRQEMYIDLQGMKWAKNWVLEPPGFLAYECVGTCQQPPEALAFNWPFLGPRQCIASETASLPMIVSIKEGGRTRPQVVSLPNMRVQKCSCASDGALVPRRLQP
Sequence of Epidermal growth factor receptor (Homo sapiens) (P00533 whole entry, looked up): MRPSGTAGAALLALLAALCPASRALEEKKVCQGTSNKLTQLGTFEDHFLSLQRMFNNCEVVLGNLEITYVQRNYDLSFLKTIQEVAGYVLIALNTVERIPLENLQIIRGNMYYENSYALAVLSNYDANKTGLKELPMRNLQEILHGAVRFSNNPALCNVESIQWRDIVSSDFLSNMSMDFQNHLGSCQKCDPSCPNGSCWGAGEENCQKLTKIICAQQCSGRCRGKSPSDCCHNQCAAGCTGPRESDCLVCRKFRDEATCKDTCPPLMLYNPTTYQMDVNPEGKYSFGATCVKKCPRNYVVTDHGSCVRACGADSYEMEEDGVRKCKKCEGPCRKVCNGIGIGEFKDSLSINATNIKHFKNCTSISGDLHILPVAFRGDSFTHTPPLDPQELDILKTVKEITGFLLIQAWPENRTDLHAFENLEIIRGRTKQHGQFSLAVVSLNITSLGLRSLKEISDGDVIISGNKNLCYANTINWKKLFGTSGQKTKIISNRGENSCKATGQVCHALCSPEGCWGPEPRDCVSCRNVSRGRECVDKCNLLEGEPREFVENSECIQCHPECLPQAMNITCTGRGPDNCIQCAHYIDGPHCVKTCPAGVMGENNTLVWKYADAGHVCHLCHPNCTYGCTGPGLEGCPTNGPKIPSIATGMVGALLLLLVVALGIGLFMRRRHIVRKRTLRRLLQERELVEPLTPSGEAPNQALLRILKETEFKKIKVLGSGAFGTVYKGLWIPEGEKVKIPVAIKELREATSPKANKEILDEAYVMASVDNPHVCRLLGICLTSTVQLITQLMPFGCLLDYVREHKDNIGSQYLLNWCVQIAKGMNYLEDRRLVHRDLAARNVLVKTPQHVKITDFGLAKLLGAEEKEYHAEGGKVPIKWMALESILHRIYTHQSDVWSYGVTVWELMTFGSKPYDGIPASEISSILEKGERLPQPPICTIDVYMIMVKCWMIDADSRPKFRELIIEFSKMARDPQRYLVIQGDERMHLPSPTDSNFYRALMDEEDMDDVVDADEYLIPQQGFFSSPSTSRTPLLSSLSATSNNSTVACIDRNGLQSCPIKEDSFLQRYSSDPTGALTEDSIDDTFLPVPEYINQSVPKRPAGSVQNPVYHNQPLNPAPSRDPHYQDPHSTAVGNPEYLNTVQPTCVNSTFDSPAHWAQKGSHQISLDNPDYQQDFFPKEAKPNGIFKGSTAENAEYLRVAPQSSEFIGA
Sequence of Alpha-bungarotoxin (Bungarus multicinctus) (P60615 whole entry, looked up): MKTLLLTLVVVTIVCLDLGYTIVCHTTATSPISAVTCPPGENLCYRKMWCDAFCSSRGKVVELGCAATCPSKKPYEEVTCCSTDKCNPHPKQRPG
Sequence of Fibroblast growth factor 10 (Homo sapiens) (O15520 whole entry, looked up): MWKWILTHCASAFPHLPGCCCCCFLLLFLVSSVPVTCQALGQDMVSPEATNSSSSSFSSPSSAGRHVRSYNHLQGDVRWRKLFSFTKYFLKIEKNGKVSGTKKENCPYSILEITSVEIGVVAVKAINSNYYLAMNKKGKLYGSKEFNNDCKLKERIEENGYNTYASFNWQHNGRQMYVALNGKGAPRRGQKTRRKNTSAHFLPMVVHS
Sequence of Torsin-1A-interacting protein 1 (Homo sapiens) (Q5JTV8 whole entry, looked up): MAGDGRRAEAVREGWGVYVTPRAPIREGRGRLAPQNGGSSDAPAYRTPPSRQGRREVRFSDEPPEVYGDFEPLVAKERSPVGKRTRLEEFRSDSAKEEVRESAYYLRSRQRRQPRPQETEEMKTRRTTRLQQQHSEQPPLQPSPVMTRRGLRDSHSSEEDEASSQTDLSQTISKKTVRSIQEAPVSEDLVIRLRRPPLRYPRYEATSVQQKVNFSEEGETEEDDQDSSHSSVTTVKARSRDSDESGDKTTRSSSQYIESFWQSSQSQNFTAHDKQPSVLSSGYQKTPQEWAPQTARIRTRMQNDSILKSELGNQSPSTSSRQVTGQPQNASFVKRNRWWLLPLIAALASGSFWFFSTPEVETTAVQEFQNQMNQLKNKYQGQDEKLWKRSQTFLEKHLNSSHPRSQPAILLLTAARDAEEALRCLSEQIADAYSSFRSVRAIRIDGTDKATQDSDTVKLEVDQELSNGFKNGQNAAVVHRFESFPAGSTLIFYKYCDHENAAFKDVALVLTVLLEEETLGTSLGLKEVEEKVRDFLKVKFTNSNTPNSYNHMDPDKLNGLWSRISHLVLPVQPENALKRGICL

For `COc1ccccc1CN1C(=O)c2ccccc2[C@@]2(Cc3ccccc3N(CC(F)(F)F)C2=O)[C@@H]1c1ccc(CO)cc1`, the composite z-score was 0.144 in assay [1]; -0.435 in assay [2]; -0.167 in assay [3]; 0.507 in assay [5]; 0.524 in [6]; 0.414 in [7]. The composite z-score in assay [8] was 0.614; in assay [9], 0.564; in assay [10], 1.03; in [11], 0.802; in [13] it was 0.244; in assay [14] it was -0.504. In addition, the composite z-score in assay [15] is -0.723; in [16] it was 0.13; in [17], -0.308; in [18] it was 1.68; in [19], -0.0328; in assay [20], 0.118. Besides, the z-score was 1.49 (inactive) in assay [4] and -0.521 in [12].

As to `C[N+](C)(C)CCCCCCNC(=O)[C@H]1C[C@H]2C(=O)NCC(=O)N2[C@H]1c1ccc(O)cc1`, the composite z-score in assay [1] is 1.51; in assay [2] it was -0.34; in [3], -0.592; in assay [5], 1.35; in [6] it was 0.846; in assay [7], 0.056. Moreover, the composite z-score in assay [8] is 1.42; in assay [9], 0.687; in assay [10], -0.253; in [11] it was 1.34; in assay [13] it was 1.03; in assay [14], 0.14. For the same compound, the composite z-score was -1.16 in assay [15]; -0.0846 in assay [16]; 0.21 in [17]; -0.507 in assay [18]; -0.489 in assay [19]; 0.713 in assay [20]. Further, the figures for the z-score in [4] and in assay [12] were -0.271 (inactive) and 1.4, respectively.

For the compound `CCCCCCCCCCC(O)C1C=CC2C(=O)N(C)C(=O)C2N1NC(=O)OC(C)(C)C` (stereo not given), the composite z-score was 0.18 in assay [1]; -0.0906 in assay [2]; 0.0331 in assay [3]; -0.737 in assay [5]; 0.386 in assay [6]; -0.0167 in assay [7]. The composite z-score in assay [8] was -0.112; in assay [9], -0.145; in assay [10] it was 0.417; in assay [11] it was 1.17; in [13] it was 0.186; in assay [14], 1.41. Moreover, the composite z-score is 0.953 in assay [15]; -0.0684 in [16]; 0.445 in assay [17]; 0.3 in assay [18]; -0.122 in [19]; 0.294 in [20]. Besides, the z-score in [4] was 11.3 (active); in assay [12], -2.54.

With `COC(=O)[C@@]1(Cc2ccccc2)[C@H]2c3cc(C(=O)N(C)C)n(CCc4ccc(O)c(OC)c4)c3C[C@H]2CN1C(=O)c1ccccc1`, the composite z-score in assay [1] was found to be 0.0108; in assay [2] it was 1.32; in [3], 0.379; in [5] it was 0.626; in assay [6], 0.652; in [7], 0.569. The composite z-score in assay [8] was 0.37; in [9] it was 0.358; in assay [10], -0.0861; in assay [11], 0.351; in [13] it was 0.38; in assay [14] it was 0.89. The composite z-score in assay [15] was -0.136; in assay [16] it was 0.583; in assay [17], 1.49; in assay [18], 0.974; in assay [19], 0.279; in assay [20], 0.19. For the same compound, the results for the z-score in assay [4] and in assay [12] were 0.905 (inactive) and -0.261, respectively.

As for `CC(=O)NCCCC[C@@H]1NC(=O)[C@@H]2C[C@H](C(=O)NCCCC[N+](C)(C)C)[C@H](c3ccc(O)cc3)N2C1=O`, the composite z-score in [1] was 1.46; in assay [2], -0.151; in assay [3], -0.295; in assay [5], 1.33; in assay [6], 0.301; in [7] it was 0.753. Besides, the composite z-score in [8] is 1.47; in [9], 1.76; in [10], -0.261; in [11], 0.364; in [13], 1.35; in assay [14], -0.206. For the same compound, the composite z-score is 0.32 in assay [15]; -0.0758 in [16]; 0.366 in assay [17]; 0.33 in assay [18]; 1.06 in assay [19]; 1.57 in assay [20]. The z-score in assay [4] was -1.47 (inactive); in assay [12], -0.307.

For the origin of these results see PubChem BioAssay.
